The supplement of paper PMC11634586
Structures can show the parent of a compound that is named as a salt.

System: NCI-H1688
Assay: inhibition of cell viability relative to untreated control (fraction); higher = stronger growth inhibition, active = 0.5 or more
Settings: 30 µM; 24 h
In short: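 Values are inhibition of cell viability expressed as a fraction, derived from viability normalised to untreated cells. NCI-H1688 small cell lung cancer cells in 96-well plates were exposed to a natural compound library (TargetMol) at 30 µM for 24 h at 37°C with 5% CO2, and Cell Counting Kit-8 absorbance at 450 nm was then read.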

| SMILES | inhibition of cell viability |
| --- | --- |
| OC[C@@H](O)[C@@H](O)[C@H](O)[C@@H](O)CO [D-Sorbitol] | -0.224 (inactive) |
| CC12CCC(CC1)C(C)(C)O2 [Eucalyptol] | -0.192 (inactive) |
| CCCCCC1C(=O)CCC1CC(=O)OC (stereo not drawn) [Methyl Dihydrojasmonate;Hedione] | -0.235 (inactive) |
| C=C[C@H]1CN2CC[C@H]1C[C@H]2[C@H](O)c1ccnc2ccc(OC)cc12 [Quinine] | 0.162 (inactive) |
| C[C@H]1[C@H](C)CC[C@]2(C(=O)O[C@@H]3O[C@H](CO[C@@H]4O[C@H](CO)[C@@H](O[C@@H]5O[C@@H](C)[C@H](O)[C@@H](O)[C@H]5O)[C@H](O)[C@H]4O)[C@@H](O)[C@H](O)[C@H]3O)CC[C@]3(C)C(=CC[C@@H]4[C@@]5(C)C[C@@H](O)[C@H](O)[C@@](C)(CO)[C@@H]5[C@H](O)C[C@]43C)[C@H]12 [Madecassoside] | 0.808 (active) |
| CN[C@@H]1[C@H](O[C@H]2[C@H](O[C@H]3[C@H](O)[C@@H](O)[C@H](N=C(N)N)[C@@H](O)[C@@H]3N=C(N)N)O[C@@H](C)[C@]2(O)C=O)O[C@@H](CO)[C@H](O)[C@H]1O [Streptomycin sulfate] | -0.138 (inactive) |
| COc1ccc2cc1Oc1ccc(cc1)C[C@H]1c3cc(c(OC)cc3CCN1C)Oc1c(O)c(OC)cc3c1[C@H](C2)N(C)CC3 [(+)-Fangchinoline] | 0.984 (active) |
| COc1c(C)c2c(c(O)c1C/C=C(\C)CCC(=O)O)C(=O)OC2 [Mycophenolic acid] | 0.841 (active) |
| O=C(O)c1ccc(O)c(O)c1 [Protocatechuic acid] | 0.00558 (inactive) |
| Oc1cc(O)c2c(c1)O[C@H](c1cc(O)c(O)c(O)c1)[C@H](O)C2 [Epigallocatechin] | -0.059 (inactive) |
| O=C(O[C@@H]1Cc2c(O)cc(O)cc2O[C@@H]1c1cc(O)c(O)c(O)c1)c1cc(O)c(O)c(O)c1 [(-)-Epigallocatechin Gallate] | 0.0795 (inactive) |
| CC(C)=CCC[C@](C)(O[C@@H]1O[C@H](CO)[C@@H](O)[C@H](O)[C@H]1O)[C@H]1CC[C@]2(C)[C@@H]1[C@H](O)C[C@@H]1[C@@]3(C)CC[C@H](O)C(C)(C)[C@@H]3[C@@H](O[C@@H]3O[C@H](CO)[C@@H](O)[C@H](O)[C@H]3O[C@@H]3O[C@@H](C)[C@H](O)[C@@H](O)[C@H]3O)C[C@]12C [Ginsenoside Re] | -0.0285 (inactive) |
| CC(/C=C/C=C(\C)C(=O)O[C@@H]1O[C@H](CO[C@@H]2O[C@H](CO)[C@@H](O)[C@H](O)[C@H]2O)[C@@H](O)[C@H](O)[C@H]1O)=C\C=C\C=C(C)\C=C\C=C(/C)C(=O)O[C@@H]1O[C@H](CO[C@@H]2O[C@H](CO)[C@@H](O)[C@H](O)[C@H]2O)[C@@H](O)[C@H](O)[C@H]1O [Crocin] | 0.267 (inactive) |
| O=C1c2c(O)cc(O)cc2O[C@H](c2cc(O)c(O)c(O)c2)[C@H]1O [Dihydromyricetin] | 0.596 (active) |
| CC(=O)O[C@@]12CO[C@@H]1C[C@H](O)[C@@]1(C)C(=O)[C@H](O)C3=C(C)[C@@H](OC(=O)[C@H](O)[C@@H](NC(=O)OC(C)(C)C)c4ccccc4)C[C@@](O)([C@@H](OC(=O)c4ccccc4)[C@H]21)C3(C)C [Docetaxel] | 0.493 (inactive) |
| C/C=C\c1ccc(OC)cc1 [cis-Anethol] | -0.182 (inactive) |
| CCOC(=O)/C=C/c1ccc(O)c(OC)c1 [Ethyl ferulate] | -0.0133 (inactive) |
| C[C@]12C[C@H](O)[C@H]3[C@@H](CCC4=CC(=O)CC[C@@]43C)[C@@H]1CC[C@@H]2C(=O)CO [Corticosterone] | 0.0335 (inactive) |
| Nc1ncnc2c1ncn2[C@@H]1O[C@H](CO)[C@@H](O)[C@H]1O [Adenosine] | 0.189 (inactive) |

| SMILES | inhibition of cell viability |
| --- | --- |
| C=C(C)[C@H]1CC=C(C)C(=O)C1 [(S)-(+)-Carvone] | 0.248 (inactive) |
| C[C@]12CCC(=O)C=C1CC[C@@H]1[C@@H]2C(=O)C[C@@]2(C)[C@H]1CC[C@]2(O)C(=O)CO [Cortisone] | -0.215 (inactive) |
| CN[C@@H]1[C@@H](O[C@H]2O[C@H](CO)[C@@H](N)[C@H](O)[C@H]2O)OC2C[C@@H](N)[C@@H](O[C@H]3[C@H](O)[C@@H](O)[C@H](N)C[C@@H]3N)OC2[C@@H]1O (stereo partly drawn) [Apramycin sulfate] | -0.0456 (inactive) |
| NCCCS(=O)(=O)O [Homotaurine] | 0.357 (inactive) |
| Cc1cc(O)c2c(c1)C(=O)c1cccc(O)c1C2=O [Chrysophanic Acid] | -0.28 (inactive) |
| COc1cc(O)cc(OC)c1OC [3,4,5-Trimethoxyphenol] | 0.0652 (inactive) |
| CC1CCC2(O)C(C)(C)C3CCC2(C)C1C3 (stereo not drawn) [Patchouli alcohol] | 0.0152 (inactive) |
| Cc1cc(O)cc(O)c1C(=O)O [Orsellinic acid] | -0.313 (inactive) |
| O=c1c(O)c(-c2cc(O)c(O)c(O)c2)oc2cc(O)cc(O)c12 [Myricetin] | 0.0201 (inactive) |
| C=CCc1ccc(O)c(-c2ccc(O)c(CC=C)c2)c1 [Honokiol] | 0.844 (active) |
| CN1c2ccccc2C(=O)N2CCc3c([nH]c4ccccc34)C21 (stereo in doubt) [Evodiamine] | 0.848 (active) |
| C=C1CC23CCC4C(C)(C(=O)OC5OC(CO)C(O)C(O)C5O)CCCC4(C)C2CCC1(OC1OC(CO)C(O)C(OC2OC(CO)C(O)C(O)C2O)C1OC1OC(C)C(O)C(O)C1O)C3 (stereo not drawn) [Dulcoside B] | 0.0729 (inactive) |
| COc1ccc2cc1Oc1ccc(cc1)C[C@H]1c3cc(c(OC)cc3CCN1C)Oc1c(OC)c(OC)cc3c1[C@H](C2)N(C)CC3 [Tetrandrine] | 1.01 (active) |
| COC(=O)CC[C@@H](C)[C@H]1CC[C@H]2[C@@H]3[C@H](O)C[C@@H]4C[C@H](O)CC[C@]4(C)[C@H]3C[C@H](O)[C@]12C [Methyl Cholate] | 0.013 (inactive) |
| COc1ccc(-c2cc(=O)c3c(OC)c(OC)c(OC)c(OC)c3o2)cc1 [Tangeretin] | 0.299 (inactive) |
| OC[C@@H](O)[C@@H](O[C@H]1O[C@H](CO)[C@@H](O)[C@H](O)[C@H]1O)[C@H](O)[C@@H](O)CO [Maltitol] | 0.0233 (inactive) |
| O=C(O)/C=C/c1ccc(O)c(O)c1 [Caffeic Acid] | -0.0219 (inactive) |
| C[C@]12CC[C@@H]3c4ccc(O)cc4CC[C@H]3[C@@H]1CCC2=O [Aquacrine] | 0.0269 (inactive) |
| NC(=O)CCC(N)C(=O)O (racemic) [DL-Glutamine] | -0.221 (inactive) |
